Source: PubChem BioAssay
Calls of active or inactive are those of the source.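 Rule for the calls, unless noted: active = NADPH fluorescence slope more negative than the mean of all samples by about 3 SD, 99.7% confidence; inactive = the rest.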

Columns and labels:
[1] = inhibitors of TNFa-induced NFkB p65 translocation, primary screen, imaging, HUVEC, MLSMR starter and 10KST1 sets (AID 438;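 active = inhibition above 20% together with a positive visual image hit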;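 note: compound added about 3h40 before a 20 min TNFalpha stimulation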;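 for inhibition: signal is the nuclear over cytoplasmic p65 intensity ratio per well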); conditions: HUVEC TNFa-induced p65 nuclear translocation; cell count: measured here: nuclei count (cytotoxicity indicator), at 2.08 µM; inhibition: at 2 µM, stronger effect = higher value, 0% TNFa-plus-vehicle, 100% no-TNFa wells
[2] = inhibitors of mutant huntingtin aggregation, primary screen, imaging, exon1htt(103Q)mCFP cells, high-content imaging (AID 483;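 active = visual image review flags a hit and inhibition of aggregation exceeds 20%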;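 note: compound exposure lasted 3 days before fixation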;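 for nuclei count: percent of the per-plate median nuclei count of sample wells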); conditions: exon1htt(103Q)mCFP cell line, aggregate imaging, at 2 µM; inhibition of aggregation: stronger effect = higher value; nuclei count: measured here: cell count, toxicity
[3] = inhibitors of E-selectin induction by TNFa, primary screen, imaging, HUVEC, immunofluorescence, MLSMR starter and 10KST1 sets (AID 487;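 active = visually confirmed hit in the image check and inhibition above 20%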;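 for inhibition: signal is fraction of cell area covered by stained E-selectin grains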;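 for nuclei count: 100% = median nuclei count of all wells on the same plate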); conditions: HUVEC TNFalpha-induced E-selectin immunofluorescence imaging, at 2 µM; inhibition: stronger effect = higher value; nuclei count: measured here: cell number, toxicity
[4] = target: Voltage-gated potassium channel subunit beta-2 (Rattus norvegicus) (UniProt P62483); assay: KvBeta enzyme negative modulators, primary screen, biochemical, NADPH fluorescence (AID 622;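 active = fluorescence slope higher than the sample average by over 3 SD, cut at about -0.22 in these data, passing the limit was not always enough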;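 note: slope of raw intensity against log time taken from 70 to 1610 s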); conditions: recombinant KvBeta, 4-cyanobenzaldehyde reduction, at 10 µM, stronger effect = higher value
[5] = target: Voltage-gated potassium channel subunit beta-2 (Rattus norvegicus) (UniProt P62483); assay: KvBeta positive modulators, primary screen, biochemical, NADPH fluorescence (AID 623); conditions: Recombinant KvBeta, NADPH fluorescence decrease slope, 10 min; at 10 µM; stronger effect = lower value;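 note: fluorescence intensity change per second fitted from 20 to 320 s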
[6] = target: Alpha-2C adrenergic receptor (Homo sapiens) (UniProt P18825); assay: modulators of alpha2C/GIRK thallium flux, primary screen, cell-based, HEK293 alpha2C/GIRK1/2 (AID 624;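 active = fluorescence slope after compound addition differing from the mean of all screened samples at 99.7% confidence, in either direction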;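 note: slope of fluorescence ratio to pre-addition baseline per second over 15 to 24 s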); conditions: thallium flux BTC fluorescence, at 10 µM, actives lie on both sides
[7] = inhibitors of Sendai virus-induced IRF3 signaling, primary screen, TLR/RLR signaling modifier project, cell-based, Sendai virus stimulus, luciferase, 10K MLSCN set (AID 602276;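 active = inhibition at or above 50% at 10 µM; inactive = inhibition below 50%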;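 note: firefly luciferase from ISG56 promoter only with Renilla not read in this screen; 0% = Sendai virus plus DMSO and 100% = medium plus DMSO without virus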); conditions: HEK293 RL24 IRF3 luciferase reporter, at 10 µM, stronger effect = higher value
[8] = inhibitors of poly I:C-induced TLR3 signaling, primary screen, cell-based, poly I:C stimulus, luciferase, 10K MLSCN set (AID 602277;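 active = inhibition of the reporter signal at or above 50%; inactive = inhibition below 50%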); conditions: HEK293-TLR3 RL24 IRF3 luciferase reporter, at 10 µM, stronger effect = higher value

Chain of Voltage-gated potassium channel subunit beta-2 (Rattus norvegicus) (P62483 whole entry, looked up): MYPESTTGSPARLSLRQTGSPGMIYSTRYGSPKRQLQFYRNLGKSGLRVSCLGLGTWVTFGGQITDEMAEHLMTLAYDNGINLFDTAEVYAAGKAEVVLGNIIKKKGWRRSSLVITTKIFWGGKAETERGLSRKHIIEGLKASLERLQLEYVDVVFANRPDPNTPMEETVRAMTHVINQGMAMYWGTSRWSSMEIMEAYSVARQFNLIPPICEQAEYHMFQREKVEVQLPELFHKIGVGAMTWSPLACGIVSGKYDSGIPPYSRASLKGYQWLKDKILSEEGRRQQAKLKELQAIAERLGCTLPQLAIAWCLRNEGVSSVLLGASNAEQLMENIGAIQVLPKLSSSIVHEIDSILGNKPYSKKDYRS
Chain of Alpha-2C adrenergic receptor (Homo sapiens) (P18825 whole entry, looked up): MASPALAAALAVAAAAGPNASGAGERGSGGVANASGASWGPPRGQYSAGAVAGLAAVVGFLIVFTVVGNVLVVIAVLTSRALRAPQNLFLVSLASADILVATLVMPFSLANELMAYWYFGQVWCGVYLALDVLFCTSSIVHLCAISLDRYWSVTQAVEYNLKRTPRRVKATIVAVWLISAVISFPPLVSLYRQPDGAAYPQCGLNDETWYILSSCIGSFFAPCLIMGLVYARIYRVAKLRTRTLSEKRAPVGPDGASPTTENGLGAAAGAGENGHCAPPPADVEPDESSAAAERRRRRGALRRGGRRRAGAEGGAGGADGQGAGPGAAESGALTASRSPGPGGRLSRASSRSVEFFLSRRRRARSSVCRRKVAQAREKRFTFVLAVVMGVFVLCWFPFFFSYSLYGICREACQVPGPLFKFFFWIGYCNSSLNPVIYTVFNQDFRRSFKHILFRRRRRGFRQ

Structure (SMILES)	cell count [1]	inhibition [1]	inhibition of aggregation [2]	nuclei count [2]	inhibition [3]	nuclei count [3]	fluorescence slope [4]	NADPH fluorescence slope [5]	slope [6]	inhibition [7]	inhibition [8]
CC(C)N(Cc1nc(-c2ccc(Cl)cc2)no1)C(=O)CN(C)S(=O)(=O)c1ccc(Cl)cc1	629	-2.8% (inactive)	-11.8% (inactive)	95.7%	-53.8% (inactive)	106%	-0.467 (inactive)	-5.4e-05 (inactive)	0.00647 (inactive)	20.4% (inactive)	25.9% (inactive)
CN1CCN(C2=C(Cl)C(=O)N(c3cccc(Cl)c3)C2=O)CC1	396	5.9% (inactive)	8.6% (inactive)	91.3%	-1.1% (inactive)	97.4%	-0.355 (inactive)	-3.9e-05 (inactive)	0.00541 (inactive)	5.11% (inactive)	13.1% (inactive)
Cc1cc(NC(=O)COc2cccc(C)c2C)no1	684	6.5% (inactive)	-9.8% (inactive)	104%	-16.6% (inactive)	121%	-0.549 (inactive)	-2.5e-05 (inactive)	0.00696 (inactive)	-0.401% (inactive)	0.183% (inactive)
CCCCN(CC)CCNC(=O)c1cc2c(C)nc3ccccc3c2o1	656	0.3% (inactive)	-11.7% (inactive)	103%	-28.4% (inactive)	110%	-0.544 (inactive)	-3.2e-05 (inactive)	0.00664 (inactive)	5.91% (inactive)	47% (inactive)
Cc1ccc2c(c1)NC(=O)C(CC(=O)NCCN(CC(C)C)CC(C)C)O2 (configuration not stated)	659	4.4% (inactive)	7.8% (inactive)	102%	-11% (inactive)	125%	-0.584 (inactive)	6e-06 (inactive)	0.00608 (inactive)	-16.7% (inactive)	-6.31% (inactive)
COc1ccc2c(CC(=O)Nc3ccc(OC)c(NS(=O)(=O)c4ccc(F)cc4)c3)coc2c1	403	-1.4% (inactive)	2.9% (inactive)	116%	-29.3% (inactive)	100%	-0.275 (inactive)	-8.3e-06 (inactive)	0.00715 (inactive)	9% (inactive)	18.5% (inactive)
Cc1cccc(Nc2nc(N)nc(CN3CCC(C(N)=O)CC3)n2)c1C	720	-4.3% (inactive)	-5.8% (inactive)	108%	-35% (inactive)	123%	-0.628 (inactive)	-2.1e-05 (inactive)	0.0067 (inactive)	-22.9% (inactive)	-60.3% (inactive)
CC(=O)Nc1ccc(S(=O)(=O)NCc2csc(-c3cccnc3)n2)cc1	356	-10.2% (inactive)	-11.8% (inactive)	108%	-19.2% (inactive)	101%	-0.511 (inactive)	-3.4e-05 (inactive)	0.00545 (inactive)	9.95% (inactive)	22.2% (inactive)
COc1cccc(NC(=O)CSc2nnc(-c3cc(-c4ccccn4)nc4ccccc34)o2)c1	578	-14.5% (inactive)	-14.5% (inactive)	112%	-102% (inactive)	141%	-0.57 (inactive)	-2e-06 (inactive)	0.00553 (inactive)	1.87% (inactive)	0.453% (inactive)
Cc1noc(C)c1S(=O)(=O)N1CCN(Cc2ccc3c(c2)OCO3)CC1	730	2.5% (inactive)	0.3% (inactive)	106%	-16.7% (inactive)	117%	-0.542 (inactive)	-2e-05 (inactive)	0.00533 (inactive)	4.24% (inactive)	18.3% (inactive)
O=C(c1ccc(-c2ccccc2)cc1)N1CCC(C(=O)N2CCCC2)CC1	237	-4.7% (inactive)	0.5% (inactive)	91.7%	-17.6% (inactive)	101%	-0.388 (inactive)	-5.3e-05 (inactive)	0.00472 (inactive)	16% (inactive)	8.25% (inactive)
O=C(CCN1C(=O)C2C3C=CC(C3)C2C1=O)Nc1c(F)cc(F)cc1Br (configuration not stated)	827	-6.6% (inactive)	16.5% (inactive)	95.3%	-21.9% (inactive)	120%	-0.587 (inactive)	-6.8e-05 (inactive)	0.00666 (inactive)	-0.108% (inactive)	11.7% (inactive)
